Calls of active or inactive are those of the source.
Molecular target: Torsin-1A-interacting protein 2 (Homo sapiens) (UniProt Q8NFQ8)
Sequence (Q8NFQ8 whole entry, looked up): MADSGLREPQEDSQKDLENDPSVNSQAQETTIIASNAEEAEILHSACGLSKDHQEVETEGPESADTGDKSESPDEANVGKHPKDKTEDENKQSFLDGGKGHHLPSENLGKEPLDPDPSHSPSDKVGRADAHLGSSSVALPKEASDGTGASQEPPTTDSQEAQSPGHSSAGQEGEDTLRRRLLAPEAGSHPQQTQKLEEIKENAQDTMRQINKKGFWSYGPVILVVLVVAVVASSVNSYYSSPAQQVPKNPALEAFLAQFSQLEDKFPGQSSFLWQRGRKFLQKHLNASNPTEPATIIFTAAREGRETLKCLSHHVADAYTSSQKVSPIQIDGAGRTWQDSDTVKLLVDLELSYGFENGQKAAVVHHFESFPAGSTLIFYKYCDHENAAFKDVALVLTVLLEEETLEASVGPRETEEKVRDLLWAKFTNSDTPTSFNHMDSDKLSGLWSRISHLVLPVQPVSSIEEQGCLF
Experiment: small molecules binding lysate-expressed LULL1 – cell lysate, human LULL1 lysate, 635/667 nm fluorescence, primary screen (AID 1092);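 note: probe is lysate of COS7 cells overexpressing human LULL1; score merges per-feature 667 nm fluorescence with signal-to-noise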
Conditions: small-molecule microarray, hLULL1 lysate binding, 635 nm fluorescence; higher = more signal
Work on `CC(C)C(=C=CC[C@@H](O)c1cccc(OCCO)c1)C[C@@H](O)COCc1ccccc1` yielded a composite z-score of 0.493. For `COC(=O)[C@@]1(Cc2ccccc2)[C@H]2c3cc(C(=O)N4CCCC4)n(CCSCCO)c3C[C@H]2CN1C(=O)c1ccccc1`, the composite z-score was 3.67. Compound `CCOC(=O)C1=C[C@@H](C(C)(C)C)N(S(=O)(=O)c2ccc(C)cc2)[C@H]1c1cccc(Cl)c1` has a composite z-score of 2.81. In the case of `C=C[C@H](C)[C@H](OC(=O)Nc1ccc(OC)cc1)c1ccc(OCCO)cc1`, the composite z-score is reported as 0.038. Work on `C[C@]1(C(=O)O)c2ccccc2C(=O)N(Cc2ccc(OC(F)(F)F)cc2)[C@H]1c1ccc(CO)cc1` yielded a composite z-score of 0.945.

Test system: not listed separately
Experiment: optical density change of DRC41 E. coli – strain DRC41, OD650, 24 h, E. coli filamentation project, primary screen (AID 1093);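 note: MC1000 strain lacking acrAB efflux and sulA so SOS filamentation is blocked; test concentration not given here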
Conditions: E. coli DRC41 growth, higher = more signal, called active from +8 up or from −8 down
In the case of `COc1cc(NN2C(C(O)c3ccc(I)cc3)C=CC3C(=O)N(c4ccccc4)C(=O)C32)cc(OC)c1OC` (stereo unspecified), the z-score is reported as -0.699 (inactive). With `CN(C)CCCC[C@@H]1NC(=O)[C@@H]2C[C@H](C(=O)O)[C@H](c3cccc(OCCO)c3)N2C1=O` the z-score was 0.802 (inactive). With `CN1C(=O)C2C=CC(C(O)c3cc(C(F)(F)F)cc(C(F)(F)F)c3)N(Nc3ccccc3)C2C1=O` (stereo unspecified) the z-score was -0.565 (inactive). In the case of `C=C(/C(=C/C[C@H](OC(=O)c1ccncc1)c1ccccc1OCCO)c1cnc2ccccc2c1)C(C)C`, the z-score is reported as -0.0584 (inactive). With `COC(=O)[C@@]1(Cc2ccccc2CN=[N+]=[N-])N=C(c2ccc(OCCCO)cc2)O[C@H]1c1ccccc1` the z-score was 0.77 (inactive). With `C=CCC(OC(C)=O)[C@@H]1[C@@H](N(Cc2cccc3ccccc23)C(=O)c2ccc(-c3ccccc3)cc2)c2cc(OCCCO)ccc2N1C(=O)c1ccc(-c2ccccc2)cc1` (stereo partly specified) the z-score was -1.02 (inactive).
